# An excerpt weighted towards active compounds, which were near 11% of everything screened.
# hNpr1 antagonist: Natriuretic polypeptide receptor (hNpr1) antagonism - Primary qHTS. actives 1.6% (n = 76,000). Atrial natriuretic peptide receptor 1 (Homo sapiens), P16066. HEK293 hNpr1 GloSensor cGMP, ANP-stimulated luminescence. AID 1347048, 2019. Potency, µM (top dose mostly 46.3 µM), without a hit: at the highest dose activity change, negative = inhibition, actives largely listed as inhibitors; calls by dose curve; also: nearly all actives have a fitted effect of over 60% in size
# Target sequence (P16066 whole entry, looked up): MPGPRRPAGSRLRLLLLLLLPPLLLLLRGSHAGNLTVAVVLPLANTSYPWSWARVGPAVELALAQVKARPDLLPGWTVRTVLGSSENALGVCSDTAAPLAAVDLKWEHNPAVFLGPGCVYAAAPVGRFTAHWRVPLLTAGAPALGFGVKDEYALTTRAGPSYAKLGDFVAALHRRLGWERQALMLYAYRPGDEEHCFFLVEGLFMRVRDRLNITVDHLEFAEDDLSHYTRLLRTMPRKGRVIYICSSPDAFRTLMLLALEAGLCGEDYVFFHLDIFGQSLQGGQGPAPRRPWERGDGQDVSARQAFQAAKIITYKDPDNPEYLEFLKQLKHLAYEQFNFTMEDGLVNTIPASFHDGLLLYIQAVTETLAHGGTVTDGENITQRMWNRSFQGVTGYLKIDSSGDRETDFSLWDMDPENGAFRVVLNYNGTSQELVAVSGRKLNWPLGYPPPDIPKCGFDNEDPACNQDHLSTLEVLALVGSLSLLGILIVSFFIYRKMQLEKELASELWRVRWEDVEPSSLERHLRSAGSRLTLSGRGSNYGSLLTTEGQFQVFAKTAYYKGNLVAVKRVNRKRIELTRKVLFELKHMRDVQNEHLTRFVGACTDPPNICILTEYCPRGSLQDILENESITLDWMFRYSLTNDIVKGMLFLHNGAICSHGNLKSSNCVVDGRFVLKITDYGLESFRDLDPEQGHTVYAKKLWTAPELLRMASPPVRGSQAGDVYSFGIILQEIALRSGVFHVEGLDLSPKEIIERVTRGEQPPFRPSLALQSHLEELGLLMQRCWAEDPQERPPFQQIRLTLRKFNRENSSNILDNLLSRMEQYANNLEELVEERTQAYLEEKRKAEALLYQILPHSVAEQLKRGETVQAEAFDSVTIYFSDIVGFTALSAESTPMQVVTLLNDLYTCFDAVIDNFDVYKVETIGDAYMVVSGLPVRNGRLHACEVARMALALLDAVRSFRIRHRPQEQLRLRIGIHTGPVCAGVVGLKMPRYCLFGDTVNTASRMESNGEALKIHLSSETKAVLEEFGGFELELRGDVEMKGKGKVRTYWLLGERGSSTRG
#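 Compound pre-incubated 30 min at room temperature on GloSensor-loaded HEK293 cells stably carrying hNpr1 and the pGS-40F cGMP biosensor. Stimulation uses hNppA at 0.1 nM final; luminescence is taken at baseline and 20 min post-agonist.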
# FLuc inh: Firefly luciferase inhibition profiling of diverse chemical library using quantitative high-throughput screening. actives 2.5% (n = 76,000). purified P. pyralis luciferase, luminescence, biochemical. Luciferin 4-monooxygenase (Photinus pyralis), P08659. Potency, µM (doses to about 115 µM), most hits filed as inhibitors; also: nearly all actives have a fitted effect of over 65% in size
#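 Cell-free enzyme assay, 10nM P. pyralis luciferase, luciferin and ATP each at 10uM. Inhibition profiled over a 6-point titration, read as luminescence.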
# 3T3 cytotox: Cytotoxic Profiling in NIH 3T3 Cell Line of Diverse Libraries Using Quantitative High-Throughput Screening; actives 4.3% (n = 94,000); Potency, µM (doses to about 96.7 µM), without a hit: top-dose activity change, negative = cytotoxicity, hits mostly inhibitors; NIH 3T3 viability, CellTiter-Glo ATP luminescence, 48-72 h; also: nearly all actives have a fitted effect of over 55% in size
#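 Cytotoxicity was measured by CellTiter-Glo ATP luminescence after 48 or 72 h compound exposure at 37 °C. Mouse NIH 3T3 fibroblasts were seeded at 400 cells/well and dosed by 23 nL pin transfer.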
# HEK293 tox: Cytotoxic Profiling in HEK 293 Cell Line of Diverse Libraries Using Quantitative High-Throughput Screening. HEK 293 viability, ATP luminescence (CellTiter-Glo), 48-72 h. AID 1345083, 2018. actives 6.6% (n = 94,000). Potency, µM (series often up to 115 µM), without a hit: at the top dose activity change, negative = cytotoxicity, most hits filed as inhibitors; also: nearly all actives have a fitted effect of over 60% in size
#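 Cytotoxicity was scored by loss of ATP-coupled luminescence (CellTiter-Glo) in HEK 293 cells. Compound treatment ran 48 or 72 hr at 37 degree Celsius, 5% CO2, 95% humidity.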
# Starred values were filed as active, the others as inactive; i = inactive; ? = inconclusive; / = no result shown; [ ] = another dose, or the depositor's remark. Unless noted, calls follow the shape of the dose curve; as a rule, active = well fitted curve in the direction sought with a large enough effect; inconclusive = small, poorly fitted or top-dose-only effect, or another doubt; inactive = no such curve, though single readings can be large; an effect the other way counts as inactive or inconclusive. % is scaled to controls: 0 for no effect and ±100 for the full control effect; potency is read from the fitted curve at half-maximal effect.
SMILES,hNpr1 antagonist,FLuc inh,3T3 cytotox,HEK293 tox
CN(CC1CCCN(CCc2ccc(Cl)cc2)C1)C(=O)c1ccc(-n2cnnn2)cc1 (centres undefined),-1%,i,?,-19%
CCS(=O)(=O)N1CCC2(CCC(=O)N(Cc3ccccc3)CC2)CC1,0%,i,-8%,-15%
O[C@@H]1C[C@@H](c2nc(-c3ccc4c(c3)OCO4)no2)N(Cc2ccncc2)C1,?,?,?,89µM*
CC(C)(C)c1ccc(-c2cc(C[C@H]3CNCC[C@H]3CC(=O)NCc3ccc(F)cc3)no2)cc1,1%,i,25µM*,28µM*
C[S+](=O)([O-])c1ccc(-c2cc(C(=O)N3CCN(c4ncccn4)CC3)nn3cccc23)cc1,/,/,-24%,50µM*
O=C(c1ccco1)N1CC(Oc2cccc(-c3nc(-c4ccccc4)no3)c2)C1,-1%,?,?,?
O=C(NCCc1ccc(Cl)cc1)c1nc2cccnc2n(C2CC2)c1=O,/,/,-28%,-26%
O=C1CC2(CCN(Cc3ccc(C(F)(F)F)cc3)CC2)Oc2ccccc21,?,i,?,25µM*
O=C(C1CC1)N1CCC(Cc2nc(-c3ccc(F)cc3)no2)CC1,?,i,?,?
NCc1cccc(-c2cccc(C(F)(F)F)c2)c1,/,/,79µM*,?
COCCN1CCCCCC(O)c2cc(C(=O)NCCCN3CCCC3=O)ccc21 (centres undefined),1%,i,-5%,-4%
CC(C)(C)CC(=O)Nc1cnc(-c2cccc(Cl)c2)nc1,4µM*,0.25µM*,32µM*,35µM*
CC1=C[C@@H](CNC(=O)[C@@H]2CCCC[C@@H]2C(=O)O)[C@H](C(C)C)C[C@H]1Cc1nc2c(C)cccc2[nH]1,1%,i,-4%,-15%
CC(=O)N1CCN(C[C@@H]2C=C(C)[C@H](Cc3nnc(-c4cncn4C)o3)C[C@H]2C(C)C)CC1,1%,i,?,?
COc1cc(F)cc(-c2ncc3c(n2)OCCN(Cc2ccc(F)cc2F)C3=O)c1,?,i,?,?
O=C(c1cnccn1)N1CCCC(n2cc(-c3nc(-c4ccccc4)no3)nn2)C1 (centres undefined),-20%,i,-17%,-24%
COc1ccc(S(=O)(=O)N2CC(c3noc(-c4cccnc4)n3)C2)cc1Cl,-1%,i,-28%,1%
Cc1cc(C)c(CNC(=O)c2nc(-c3cccc(F)c3)cc3c2ccn3C(C)C)c(=O)[nH]1,-7%[70.6 µM],i,?,32µM*
Cn1ncc2c(C(=O)NCc3cccc(Cl)c3)cc(C(C)(C)C)nc21,/,/,?,50µM*
O=C(NC1CN(c2ccnc3ccnn23)C1)c1ccc(F)cc1,/,/,-26%[138 µM],?
Cn1cc(CN2Cc3c(cc(N4CCOCC4)nc3-c3cccc(F)c3)C2=O)cn1,-23%[70.6 µM],i,?,89µM*
CC(=O)Nc1ccc(C(=O)NC2CCN(c3cc(-c4cccs4)[nH]n3)C2)cc1 (centres undefined),-14%,i,-13%,-2%
Cc1cc2nc3n(c(=O)c2n1CC(=O)Nc1ccc(Br)cc1F)CCCCC3,0%,i,?,25µM*
Cc1nc(N2CCC(C(=O)NCc3ccc4c(c3)OCO4)CC2)cc(C(F)(F)F)n1,?,89µM*,?,?
Cc1ccc(OCC(=O)N2CCC(CCOc3ccc(F)cc3)C2)cc1 (centres undefined),-19%,i,?,?
SMILES,hNpr1 antagonist,FLuc inh,3T3 cytotox,HEK293 tox
O=C(c1ccc(Cl)cc1)N1CCC(Cc2nc(-c3cnccn3)no2)CC1,?,i,25µM*,?
COc1ccc(-c2cc(-c3ccc(N4CCOCC4)nc3)cn3cncc23)cc1,-3%[70.6 µM],?,?,?
COc1ccc(-c2ccc(C(=O)NC(C)C)c(Cl)c2)nn1,/,/,?,-28%[172 µM]
Cc1ccccc1Cc1c(C)nc2c(C(=O)NCCc3noc(-c4ccncc4)n3)cnn2c1C,4%,i,?,45µM*
CC(C)NC(=O)C1CCCCN1Cc1ccc(-c2ccsc2)cc1 (centres undefined),/,/,?,50µM*
COC1C(=O)N(c2cccc(F)c2)C12CCN(C(=O)c1cccnc1C)CC2 (centres undefined),5%,i,-8%,-9%
CN1C(=O)N(Cc2cccnc2)C(=O)C12CCN(Cc1cc3ccccc3o1)CC2,?,i,-16%,?
O=C(Nc1ccc2c(c1)CN(Cc1ccc(Cl)cc1)C(=O)CO2)c1ccc(F)cc1F,-27%,i,?,79µM*
CC(=O)Nc1ccc(C(=O)N2CCC3(CC2)N=C(c2ccc(C)cc2)NO3)cc1,-8%,i,-10%,?
O=C(Cc1ccc(F)cc1)NC1CCCN(c2ccc3nnc(-c4ccccc4)n3n2)C1 (centres undefined),/,/,-40%,-28%
C=CCOc1cc(C)c2c(c1C)[C@H](O)C([C@H](C)C(=O)N(C)Cc1ccccc1)CC2 (some centres undefined),-5%[70.6 µM],i,71µM*,?
O=C(c1cc(F)ccc1F)N1CCC(n2cc(-c3nc(C4CC4)no3)nn2)C1 (centres undefined),2%,i,-30%,-22%
O=C(c1cc2cc(F)ccc2[nH]1)N1CCCC(CO)(Cc2cccc(Cl)c2)C1 (centres undefined),-19%,?,?,79µM*
O=C(Cc1ccccc1)N1CCC2(Cc3ccccc3NC2=O)C1 (centres undefined),-5%[70.6 µM],i,-24%[138 µM],100µM*
COc1cccc(Nc2cnc3ccc(N4CCOCC4)nn23)c1,-2%[70.6 µM],i,?,-25%[172 µM]
CN(C)c1cccc(-c2cnc3[nH]cc(CC(=O)NCc4cccnc4)c3c2)c1,-10%[70.6 µM],?,?,?
O=C(NCc1cccs1)C1CCc2nnc(-c3cccc(C(F)(F)F)c3)n21 (centres undefined),/,/,-28%,-16%
O=C(Nc1ccc2ncnc(N3CCCC3)c2c1)c1ccc(F)c(F)c1,-21%,i,35µM*,?
Cc1nc2cnccn2c1C(=O)NCC(C)C,/,/,-13%[138 µM],-6%[172 µM]
CCOc1ccc(NC(=O)CCC2CCCN(S(=O)(=O)c3cccc(F)c3)C2)cc1 (centres undefined),/,/,-22%,35µM*
COc1ccc(CCNC(=O)c2nc3cccnc3n(C3CC3)c2=O)cc1,/,/,-19%,-20%
C=CCn1cc2c3c(cccc31)[C@H](CC(C)C)N[C@H](C(=O)O)C2,2%[70.6 µM],i,?,-26%[172 µM]
COCCn1ccc2c(C3=CCOCC3)nc(-c3cccc4[nH]ccc34)cc21,-1%[70.6 µM],i,50µM*,28µM*
COc1ccc(-c2noc([C@@H]3C[C@@H](O)CN3Cc3ccccc3)n2)cc1,-30%[70.6 µM],?,?,?
COc1ccc(Nc2ccnc(N3CCCC(C(=O)NCCc4ccc(F)cc4)C3)n2)cc1 (centres undefined),/,/,25µM*,32µM*

# From PubChem BioAssay
